Screening results (PubChem)
An excerpt weighted towards active compounds, which were near 28% of everything screened.
CYP2C9 inh: human CYP2C9 inhibition | AID 777 | CYP2C9 Supersomes, luciferin-H conversion, luminescence | inhibition, % at 5 µM | 20% of 96,000 active;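 active means blocking of liver enzyme CYP2C9 beyond about 50% at 5 µM, limit read from the data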
Target sequence (P11712 whole entry, looked up): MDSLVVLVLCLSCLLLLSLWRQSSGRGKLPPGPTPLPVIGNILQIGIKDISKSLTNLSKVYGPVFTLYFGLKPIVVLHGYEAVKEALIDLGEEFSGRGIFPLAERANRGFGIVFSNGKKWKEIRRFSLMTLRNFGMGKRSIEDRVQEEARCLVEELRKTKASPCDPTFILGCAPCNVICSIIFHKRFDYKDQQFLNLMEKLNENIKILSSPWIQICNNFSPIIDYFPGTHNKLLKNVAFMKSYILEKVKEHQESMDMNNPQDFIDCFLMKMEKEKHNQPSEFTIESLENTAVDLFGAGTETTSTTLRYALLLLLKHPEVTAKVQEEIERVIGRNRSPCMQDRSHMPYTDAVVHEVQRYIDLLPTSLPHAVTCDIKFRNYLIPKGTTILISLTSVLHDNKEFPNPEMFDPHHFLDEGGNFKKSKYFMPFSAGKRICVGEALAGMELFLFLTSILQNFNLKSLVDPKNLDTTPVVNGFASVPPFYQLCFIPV
Pyk2 oligo antag: blocks oligomerization of human Pyk2 in cells. Q293 cells, Pyk2 FERM NanoBiT luminescence; stronger effect = lower value. z-score (the deposit names both 25 µM and 10 µM). 0.83% of 99,000 active;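 active means Z-score of -3 or lower, scaled per plate to the spread of control and sample wells; inactive means z-score above -3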;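 further: negative z-score means lost luminescence so less FERM oligomerization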
CYP2C9 activ: CYP2C9 (human) activation. P11712. recombinant CYP2C9, luciferin-H conversion, luminescence; stronger effect = higher value; factor 1 = untreated enzyme, 0 = blocked. activation factor at 5 µM. 1.4% of 96,000 active;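 active means activation factor of 2 or more for CYP2C9 at a 5 µM dose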;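 further: 0 = sulfaphenazole-blocked wells and 1 = vehicle-only wells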
CYP2C19 inh: inhibitors of human CYP2C19. AID 778. P33261. 21% of 96,000 active. CYP2C19 Supersomes, luciferin-H EGE luminescence, 30 min. inhibition, % at 5 µM;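 active means CYP2C19 inhibition above a set limit at 5 µM in the primary screen, cut at about 50% in these data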;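 further: plate controls were negative control wells for no effect and 2.5 mM tranylcypromine positive control for full effect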
CYP2C19 act: activators of human cytochrome P450 2C19; activation factor at 5 µM; recombinant CYP2C19, luciferin-H EGE luminescence; stronger effect = higher value; 0 = fully inhibited enzyme, 1 = untreated enzyme; AID 1025; 96,000 tested, under 10 active;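 active means activation factor of at least 2 at 5 µM in the primary screen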;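 further: 0 = wells with 2.5 mM tranylcypromine and 1 = vehicle-only wells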
Starred values were filed as active, the others as inactive; x = no result shown.

SMILES	CYP2C9 inh	Pyk2 oligo antag	CYP2C9 activ	CYP2C19 inh	CYP2C19 act
CC(C)COc1ccc(/C=C2/Sc3ccccc3C2=O)cc1	31	-0.64	0.7	30	0.7
Cc1cc([N+](=O)[O-])ccc1NC(=S)NC(=O)C(c1ccccc1)c1ccccc1	66*	-0.99	0.3	22	0.8
O=S(=O)(c1cccc(S(=O)(=O)N2CCC(Cc3ccccc3)CC2)c1)N1CCOCC1	x	-0.81	x	x	x
CCCCOc1ccc(C2CC(=O)NC2=O)cc1 (stereo not drawn)	2	-0.03	1	44	0.6
C=CCn1c(Cc2ccc(OC)cc2)nnc1SCC(=O)NCCc1ccccc1	30	-0.43	0.7	26	0.7
CC(NC(=O)c1ccco1)C(c1cccs1)N1CCOCC1 (stereo not drawn)	33	x	0.7	64*	0.4
C/C(N)=C(/C#N)C(=O)CSc1nc(C2CCCCC2)n(-c2ccccc2)n1	77*	-1.8	0.2	23	0.8
Cc1cc(C)cc(-n2ccnc2SCC(=O)Nc2nccs2)c1	32	-0.25	0.7	33	0.7
O=C1OC(Nc2ccc3c(c2)OCO3)c2ccccc21 (stereo not drawn)	26	1.3	0.7	64*	0.4
Fc1ccc(CSc2nnc(-c3cnccn3)n2Cc2ccco2)cc1	77*	-0.46	0.2	70*	0.3
CC(=O)N1CCc2cc(S(=O)(=O)Nc3cccc(C(F)(F)F)c3)ccc21	71*	-1.8	0.3	95*	0
Cc1ccc(NC(=S)NNC(=O)c2nn(C)cc2Cl)cc1	9	-0.09	0.9	41	0.6
COc1ccccc1CN=Cc1[nH]c2ccc(Br)c(Cl)c2c1O	73*	1.1	0.3	85*	0.2
Cc1ccccc1-n1c(C)cc(/C=N/NC(=O)c2ccncc2)c1C	51*	1.1	0.5	24	0.8
O=C1CC(C(=O)NC2CCCCC2)C(c2ccccc2)O1 (stereo not drawn)	-30	-0.47	1.3	13	0.9
COC(=O)CC(NC(=O)c1ccc(C)cc1)c1ccccc1 (stereo not drawn)	39	0.25	0.6	69*	0.3
CCOC(=O)CSc1nnc([C@H](CC(C)C)NC(=O)OC(C)(C)C)o1	x	0.19	x	x	x
Cc1ccc(C)c2c3c([nH]c12)-c1nonc1CC3	5	0.32	0.9	17	0.8
Cc1ccc(SCCC(=O)NC(C)(C)C)cc1	x	0.34	x	x	x
N#Cc1ccccc1OCCN1C(=O)c2ccccc2C1=O	60*	-0.07	0.4	82*	0.2
CC(=O)C(N=Nc1ccccc1)(Sc1nnc(-c2ccccc2)n1-c1ccccc1)C(C)=O	x	-3.1*	x	x	x
Cc1ccc(S(=O)(=O)NCC(=O)N2CCCC2)cc1	1	0.09	1	4	1
O=C(CN1CCC(n2nnc3cc(F)ccc32)CC1)N1CCc2ccccc2C1	14	-0.19	0.9	52*	0.5
COc1ccc(C(=O)/C=C(\N)C(F)(F)F)c(O)c1	16	0.73	0.8	60*	0.4
COc1ccc(N(CC(=O)N2CC=C(c3ccccc3)CC2)S(=O)(=O)c2c(C)noc2C)cc1	13	x	0.9	-1	1
SMILES	CYP2C9 inh	Pyk2 oligo antag	CYP2C9 activ	CYP2C19 inh	CYP2C19 act
CCn1c(SCCC#N)nnc1-c1ccncc1	2	0.26	1	44	0.6
O=P(CCN1CCCCC1)(c1ccccc1)c1ccccc1	-2	-0.45	1	-1	1
Cc1ccc(Cn2ccc(NC(=O)c3c(-c4ccccc4Cl)noc3C)n2)cc1	52*	-1.2	0.5	25	0.7
CC1CCCC(NC(=O)c2ccc3c(=O)n(CC4CCCO4)c(=O)[nH]c3c2)C1C (stereo not drawn)	-9	-0.3	1.1	18	0.8
O=C(c1ccc(-c2ccc(Cl)cc2)o1)N1CCN(c2ccc([N+](=O)[O-])cc2Cl)CC1	92*	0.04	0.1	70*	0.3
O=C(Nc1cccc(-c2cnc3ccccc3n2)c1)c1ccccc1	45	0.08	0.6	10	0.9
COC(=O)c1ccc(NC(=O)CCS(=O)(=O)c2ccc(Br)s2)cc1	61*	0.69	0.4	21	0.8
N#Cc1cccc(NC(=O)CSc2ccc3c4c(cccc24)C(=O)c2ccccc2-3)c1	74*	-1.1	0.3	30	0.7
O=C(NNC(=O)c1ccccc1Br)c1ccc(SCC2CCCO2)c([N+](=O)[O-])c1 (stereo not drawn)	62*	-0.6	0.4	8	0.9
